# Assay results reported in the supplement of paper PMC10338343.
# ± gives the standard deviation.
# What was measured:
# [1] = system: MILI (PIWIL2) piRISC loaded with L1MC piRNA (26 nt); assay: pre-steady-state target cleavage rate (min^-1); guide: L1MC piRNA 5'p-UAACUAAAUACUAUGCAAGCUGUAGG; higher = faster piRNA-guided slicing of the target; settings: auxiliary factor: 500 nM mouse GTSF1
# Summary of the method: (§1)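 In Cleave-'n-Seq, a transcribed, DNA-blocked target RNA library (0.1 nM) was combined with 1 nM active affinity-purified piRISC bearing one synthetic guide, with or without 500 nM GTSF1 partner protein. Reactions ran in HEPES–potassium acetate buffer at 33 °C for 0–8 or 0–960 min. Uncleaved targets were sequenced and normalised to depth and to weakly complementary targets, three trials were pooled, and k3 was capped at 0.0001 min^-1. The pre-steady-state cleavage rate was obtained by fitting a burst-and-steady-state model.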
# [2] = system: EfPiwi piRISC loaded with L1MC piRNA (26 nt); assay: pre-steady-state target cleavage rate (min^-1); auxiliary factor: 500 nM Ephydatia muelleri Gtsf1; guide: L1MC piRNA 5'p-UAACUAAAUACUAUGCAAGCUGUAGG; MIWI and MILI are mouse PIWI proteins and EfPiwi is from a freshwater sponge; tags in brackets are library labels; higher = faster piRNA-guided slicing of the target
# Summary of the method: as §1
sequence,measurement,setting,value
UCCUCCUACAGCUUGCAUAGUAUAAUGAAA,pre-steady-state target cleavage rate,[1],0.0878 ± 0.019
same,pre-steady-state target cleavage rate,[2],0.00235 ± 0.0022
UCCUGGAUGAGCUUGCAUAGUAUUUACAUA,pre-steady-state target cleavage rate,[1],0.0149 ± 0.0065
same,pre-steady-state target cleavage rate,[2],0.00323 ± 0.0028
UCCUGGAAGUGCUUGCAUAGUAUUUAGUAA,pre-steady-state target cleavage rate,[1],0.136 ± 0.022
same,pre-steady-state target cleavage rate,[2],0.00343 ± 0.0027
UCCUGCUACAGCUUGCAAAGUAUUUAGAAA,pre-steady-state target cleavage rate,[1],0.159 ± 0.033
same,pre-steady-state target cleavage rate,[2],0.00352 ± 0.002
UCCUCCUACAGGUUGCAUAGAAUUUAGUUA,pre-steady-state target cleavage rate,[1],0.0405 ± 0.0092
same,pre-steady-state target cleavage rate,[2],0.0062 ± 0.0014
UCCUGCUACUGCUUGCAUAGUAUUUAGAAA,pre-steady-state target cleavage rate,[1],0.0315 ± 0.0099
same,pre-steady-state target cleavage rate,[2],0.00545 ± 0.0023
UCCUGGAACAGCUUGCAUAGUAUUUGUUA,pre-steady-state target cleavage rate,[1],0.0747 ± 0.021
same,pre-steady-state target cleavage rate,[2],0.00531 ± 0.0019
UCCUCCUACAGCUUGCAGUAGUAUUUAGUUA,pre-steady-state target cleavage rate,[1],0.0101 ± 0.0053
same,pre-steady-state target cleavage rate,[2],0.00539 ± 0.0033
UCCUCCUACAGCUUGGUUAGUAUUUAGAAA,pre-steady-state target cleavage rate,[1],0.081 ± 0.016
same,pre-steady-state target cleavage rate,[2],0.00231 ± 0.0022
UCCUCCUACAGCUUCCAUUGUAUUUAGUUA,pre-steady-state target cleavage rate,[1],0.0834 ± 0.015
same,pre-steady-state target cleavage rate,[2],0.00393 ± 0.0019
UCCUGCUACAUGCUUGCAUAGUAUUUAGUUA,pre-steady-state target cleavage rate,[1],0.0998 ± 0.021
same,pre-steady-state target cleavage rate,[2],0.00438 ± 0.002
UCCUGGUAGAGCUUGCAUAGUAUUUAGAAA,pre-steady-state target cleavage rate,[1],0.128 ± 0.028
same,pre-steady-state target cleavage rate,[2],0.00392 ± 0.0022
UCCUGGAACACCUUGCAUAGUAUUUUGUUA,pre-steady-state target cleavage rate,[1],0.14 ± 0.035
same,pre-steady-state target cleavage rate,[2],0.00343 ± 0.0029
UCCUGCUAGAGCUUGCAUAGUAUUUAGAUA,pre-steady-state target cleavage rate,[1],0.117 ± 0.015
same,pre-steady-state target cleavage rate,[2],0.00536 ± 0.0018
UCCUCCUACACCUUGCAUACUAUUUAGUUA,pre-steady-state target cleavage rate,[1],0.0962 ± 0.025
same,pre-steady-state target cleavage rate,[2],0.00578 ± 0.0029
UCCUGCUACAGCUUGCAUAGUAUAAUCAAA,pre-steady-state target cleavage rate,[1],0.0335 ± 0.013
same,pre-steady-state target cleavage rate,[2],0.00391 ± 0.0037
UCCUGCUAGAGCUUGCAUAGUAUUUAGUAA,pre-steady-state target cleavage rate,[1],0.161 ± 0.023
same,pre-steady-state target cleavage rate,[2],0.00419 ± 0.0014
UCCUCCAACAGCUUGCAUAGAAUUUAGUUA,pre-steady-state target cleavage rate,[1],0.07 ± 0.014
same,pre-steady-state target cleavage rate,[2],0.00468 ± 0.0016
UCCUCCUACAGCUUGCAUAGUAUUGUAGUUA,pre-steady-state target cleavage rate,[1],0.166 ± 0.045
same,pre-steady-state target cleavage rate,[2],0.0032 ± 0.0012
UCCUGCUACAGCUUGCAUAGUUUUUUGUUA,pre-steady-state target cleavage rate,[1],0.112 ± 0.028
same,pre-steady-state target cleavage rate,[2],0.00384 ± 0.0021
UCCUGCUACAGCUUGCUUAGUAUUAAGUUA,pre-steady-state target cleavage rate,[1],0.179 ± 0.026
same,pre-steady-state target cleavage rate,[2],0.00988 ± 0.0037
UCCUCCUACAGCUUGGAUAGUAUUUACAAA,pre-steady-state target cleavage rate,[1],0.021 ± 0.0081
same,pre-steady-state target cleavage rate,[2],0.00267 ± 0.0022
UCCUGGAUGAGCUUGCUUAGUAUUAAGUUA,pre-steady-state target cleavage rate,[1],0.128 ± 0.021
same,pre-steady-state target cleavage rate,[2],0.00314 ± 0.0031
UCCUCCUACAGCUUGCAUAGUAUUAUCUUA,pre-steady-state target cleavage rate,[1],0.105 ± 0.025
same,pre-steady-state target cleavage rate,[2],0.00351 ± 0.0027
UCCUGCUAGAGCUUCCAUAGUAUUUAGUUA,pre-steady-state target cleavage rate,[1],0.246 ± 0.047
same,pre-steady-state target cleavage rate,[2],0.00239 ± 0.0017
UCCUGCUACAGCUUGCAUAGAAUUUUGUUA,pre-steady-state target cleavage rate,[1],0.06 ± 0.013
same,pre-steady-state target cleavage rate,[2],0.00457 ± 0.0019
UCCUCCUACAGCUUGCAUAGUAAAUAGUAA,pre-steady-state target cleavage rate,[1],0.119 ± 0.025
same,pre-steady-state target cleavage rate,[2],0.00375 ± 0.0025
UCCUGGAUGUCCUUGCAUAGUAUUUAGAAA,pre-steady-state target cleavage rate,[1],0.0838 ± 0.021
same,pre-steady-state target cleavage rate,[2],0.00278 ± 0.0022
UCCUGGAUGAGCUUGCAUAGUAUUAAGAAA,pre-steady-state target cleavage rate,[1],0.0183 ± 0.0092
same,pre-steady-state target cleavage rate,[2],0.004 ± 0.0026
UCCUGGAACAGCUUGCAUACUAAUUAGUUA,pre-steady-state target cleavage rate,[1],0.0355 ± 0.0087
same,pre-steady-state target cleavage rate,[2],0.00305 ± 0.0029
UCCUCCUACAGGUUGCAUAGUAUUUAGAAA,pre-steady-state target cleavage rate,[1],0.12 ± 0.023
same,pre-steady-state target cleavage rate,[2],0.00461 ± 0.0014
UCCUGGAUCAGCUUGCAAUAGUAUUUAGUUA,pre-steady-state target cleavage rate,[1],0.00703 ± 0.0039
same,pre-steady-state target cleavage rate,[2],0.0153 ± 0.0038
UCCUCCUACUCCUUGCAUAGUAUUUAGAAA,pre-steady-state target cleavage rate,[1],0.0907 ± 0.021
same,pre-steady-state target cleavage rate,[2],0.00457 ± 0.0022
UCCUCCUACAGCUUGCAUACUAUUAAGUUA,pre-steady-state target cleavage rate,[1],0.0631 ± 0.019
same,pre-steady-state target cleavage rate,[2],0.00391 ± 0.0027
UCCUGGAUCAGCUUGCAUAGUAUUAAGAAA,pre-steady-state target cleavage rate,[1],0.0751 ± 0.02
same,pre-steady-state target cleavage rate,[2],0.00459 ± 0.0022
UCCUCCUACAGCUUGCAUAGAUUUUAGUAA,pre-steady-state target cleavage rate,[1],0.0588 ± 0.015
same,pre-steady-state target cleavage rate,[2],0.00392 ± 0.0025
UCCUGCUACAGCUUGCAUAGUAUAUAGAAA,pre-steady-state target cleavage rate,[1],0.0314 ± 0.01
same,pre-steady-state target cleavage rate,[2],0.00298 ± 0.0025
UCCUGGAUGUGCUUCCAUAGUAUUUAGUAA,pre-steady-state target cleavage rate,[1],0.0304 ± 0.012
same,pre-steady-state target cleavage rate,[2],0.00486 ± 0.003
UCCUCCUACAGCUUGCAUAGAUUUUAGAAA,pre-steady-state target cleavage rate,[1],0.0147 ± 0.0053
same,pre-steady-state target cleavage rate,[2],0.00312 ± 0.0024
UCCUGGAACAGCUUGCAUAGUAUUUACAUA,pre-steady-state target cleavage rate,[1],0.0382 ± 0.014
same,pre-steady-state target cleavage rate,[2],0.00316 ± 0.0025
UCCUGGAACAGGUUGCAUAGUAUUUAGAUA,pre-steady-state target cleavage rate,[1],0.136 ± 0.025
same,pre-steady-state target cleavage rate,[2],0.00362 ± 0.0019
UCCUCCUACAGCUUGCAUAGAAUUUAGAAA,pre-steady-state target cleavage rate,[1],0.0449 ± 0.015
same,pre-steady-state target cleavage rate,[2],0.00385 ± 0.0019
UCCUGGUACAGCUUGCAUAGUAUUUAGCUUA,pre-steady-state target cleavage rate,[1],0.204 ± 0.041
same,pre-steady-state target cleavage rate,[2],0.00493 ± 0.0023
UCCUCCUACAGCUUGCAUAGUUUUUUGUUA,pre-steady-state target cleavage rate,[1],0.0587 ± 0.013
same,pre-steady-state target cleavage rate,[2],0.00441 ± 0.0026
UCCUGCUACAGCUUGCAUAGUAUUUAGAUUA,pre-steady-state target cleavage rate,[1],0.135 ± 0.023
same,pre-steady-state target cleavage rate,[2],0.00658 ± 0.0023
UCCUCCUACAGCUUGCAUAGUAAUAAGUUA,pre-steady-state target cleavage rate,[1],0.129 ± 0.021
same,pre-steady-state target cleavage rate,[2],0.0073 ± 0.004
UCCUCCUACAGCUUGCAUAGUUAUUAGAAA,pre-steady-state target cleavage rate,[1],0.0109 ± 0.0053
same,pre-steady-state target cleavage rate,[2],0.00348 ± 0.0028
UCCUCCUACAGCUUGCAUAGUAUUUAGUCUA,pre-steady-state target cleavage rate,[1],0.154 ± 0.041
same,pre-steady-state target cleavage rate,[2],0.00459 ± 0.0018
UCCUGGAUCAGCUUGCAUAGUAUUAAGUAA,pre-steady-state target cleavage rate,[1],0.178 ± 0.03
same,pre-steady-state target cleavage rate,[2],0.00602 ± 0.0026
UCCUCCUACAGCAUGCAUAGUAUUUAGAUA,pre-steady-state target cleavage rate,[1],0.176 ± 0.027
same,pre-steady-state target cleavage rate,[2],0.00452 ± 0.0019
UCCUCCUAGAGCUUGCAUAGUAUUUUGUUA,pre-steady-state target cleavage rate,[1],0.251 ± 0.029
same,pre-steady-state target cleavage rate,[2],0.006 ± 0.0024
UCCUGCUACAGCUUGCAUACUAAUUAGUUA,pre-steady-state target cleavage rate,[1],0.0334 ± 0.0091
same,pre-steady-state target cleavage rate,[2],0.00252 ± 0.0014
UCCUGCUACAGCUUGCAUAGUAUAAUGUUA,pre-steady-state target cleavage rate,[1],0.166 ± 0.022
same,pre-steady-state target cleavage rate,[2],0.00304 ± 0.002
UCCUGCUACAGCUUGCAUAGUUUUUAGAAA,pre-steady-state target cleavage rate,[1],0.0163 ± 0.0061
same,pre-steady-state target cleavage rate,[2],0.00343 ± 0.0019
UCCUGGUACAGCUUGGAUAGUAUUUAGUAA,pre-steady-state target cleavage rate,[1],0.202 ± 0.041
same,pre-steady-state target cleavage rate,[2],0.00283 ± 0.0021
UCCUGGUACAGCUUGCAAAGUAUUUAGUAA,pre-steady-state target cleavage rate,[1],0.0794 ± 0.014
same,pre-steady-state target cleavage rate,[2],0.00304 ± 0.0024
UCCUGGAACUGCUUGCAUACUAUUUAGUUA,pre-steady-state target cleavage rate,[1],0.076 ± 0.01
same,pre-steady-state target cleavage rate,[2],0.0046 ± 0.0019
UCCUGCAUCAGCUUGCAUAGUAUUUUCAAA,pre-steady-state target cleavage rate,[1],0.118 ± 0.029
same,pre-steady-state target cleavage rate,[2],0.00236 ± 0.0016
UCCUCCUACACCUUGCAUAGUUUUUAGUUA,pre-steady-state target cleavage rate,[1],0.0414 ± 0.012
same,pre-steady-state target cleavage rate,[2],0.00443 ± 0.002
UCCUCCUUCAGCUUCCAUAGUAUUUAGUUA,pre-steady-state target cleavage rate,[1],0.0522 ± 0.015
same,pre-steady-state target cleavage rate,[2],0.00448 ± 0.0019
UCCUCCUACUGCUUGCAUAGUAUUUAGAAA,pre-steady-state target cleavage rate,[1],0.0658 ± 0.017
same,pre-steady-state target cleavage rate,[2],0.00462 ± 0.0021
UCCUGCUACAGCUUGCAUAGUUUUAAGUUA,pre-steady-state target cleavage rate,[1],0.0676 ± 0.015
same,pre-steady-state target cleavage rate,[2],0.00341 ± 0.0017
UCCUGGAUCAGCUUGCAUUGUAUUUAGAUA,pre-steady-state target cleavage rate,[1],0.103 ± 0.019
same,pre-steady-state target cleavage rate,[2],0.00276 ± 0.0021
UCCUCCUACAGCUUGCUUAGUAUUUAGAUA,pre-steady-state target cleavage rate,[1],0.15 ± 0.018
same,pre-steady-state target cleavage rate,[2],0.00689 ± 0.0038
UCCUCCUACAGCUUGCAUAGUAAUUAGAUA,pre-steady-state target cleavage rate,[1],0.179 ± 0.046
same,pre-steady-state target cleavage rate,[2],0.00553 ± 0.0026
UCCUGGUUCAGCUUGCAUAGUAUUUAGAUA,pre-steady-state target cleavage rate,[1],0.106 ± 0.022
same,pre-steady-state target cleavage rate,[2],0.00378 ± 0.002
